These results are taken from PubChem BioAssay (Tox21).

Molecules are shown by their SMILES. “And” between values parts separate entries of the source, which are not always exact repeats. Equal values may be shown once. Records with an inconclusive call do not appear. Entries that show only a call come without a potency. Where a structure was tested more than once in an assay, its records may differ in their call. The source made the active and inactive calls. The call rests on the fitted dose curve; in most records, active means well fitted cell-killing curve with a large enough effect in the repeat runs; inconclusive means weak or mixed curves, or effect the other way; inactive means flat fitted curve, though single readings scatter.
Potency means the concentration at half of the fitted maximal effect.

The assay is described as follows: qHTS assay to identify small molecule agonists of the sonic hedgehog signaling (Shh) pathway - cell viability counter screen (AID 1259366). Further: nearly all actives have a fitted effect of over 50% in size. As to conditions: NIH/3T3 Gli1-Luc viability, CellTiter-Fluor, 24 h; series mostly up to 92.4 µM; viability change, negative = cytotoxic: at the top concentration. From the text:
National Center for Advancing Translational Sciences [NCATS]
NIH Chemical Genomics Center [NCGC]
U.S. Environmental Protection Agency [EPA]
National Institutes of Environmental Health Sciences [NIEHS]
National Toxicology Program [NTP]
U.S. Food and Drug Administration [FDA]
The sonic hedgehog (Shh) pathway is essential for normal embryonic development. Dysregulation of the Shh pathway can cause severe developmental defects in organs. Therefore chemicals that interfere with the pathway are potential developmental toxicants. A cell line designated 3T3Gli1-Luc (DMB/OARSA/CFSAN/FDA, Laurel, MD), a NIH/3T3 derived clone containing stably integrated Gli1-Luc reporter is used to detect chemical interference of the Shh pathway, by changes in the expression of the firefly Luc gene under the control of the Gli1 transcriptional response element. This cell line was used to screen Tox21 libraries for identifying and prioritizing the potential developmental toxicants that interfere Shh pathway. The cytotoxicity of the compounds was tested in parallel by measuring the cell viability using CellTiter-Fluor assay system (Promega, Madison, WI) in the same wells.
Tox21 Assay Protocol Summary:
3T3 Gli1-Luc cells were dispensed at 2,000 per well in 5uL of culture medium into white solid bottom 1536-well plates (Greiner Bio-One, Monroe, NC) using a Multidrop Combi (Thermo Scientific, Waltham, MA) dispenser. The assay plates were incubated at 37 C and 5% CO2 for 4hr, and then 23nL of compounds dissolved in DMSO and positive control were transferred using a Pintool station (Wako, San Diego, CA). The assay plates were incubated at 37C and 5% CO2 for 24hr. For viability read, after 23hr of compound treatment, 1uL of CellTiter-Fluor reagent (Promega Corporation, Madison, WI) was added to each well of the assay plates using Flying Reagent Dispenser (FRD, Aurora Discovery, San Diego, CA) and incubated the assay plates at 37C for 1hr. The fluorescence signal was quantified using a ViewLux plate reader (Perkin Elmer, Shelton, CT).
A general note: qHTS replaces the single test concentration by a dilution series.
As for `OC[C@@H](O)[C@@H](O)[C@H](O)[C@H](O)CO`, the Potency result was “inactive”.
In the case of `N[C@@H](Cc1c[nH]c2ccc(O)cc12)C(=O)O`, the Potency result is “inactive”.
As to `C=CC(=O)NC(C)(C)CS(=O)(=O)O`, the Potency result was “inactive”.
With `O=C1OC(c2ccc(O)cc2)(c2ccc(O)cc2)c2ccccc21`, the “viability change, negative = cytotoxic” value was -20.7% [at 42.5 µM] (inactive).
With `CC(=O)Oc1ccccc1C(=O)O`, the Potency result was “inactive”.
In the case of `CC(C)(C)NCC(O)c1ccc(O)c(CO)c1` (stereo not given), the Potency result is “inactive”.
For `C=C(C)OC(C)=O`, the Potency result is “inactive”.
Same read-out and setting: to `CCCCCCCCCCCCCC(=O)OC(C)C` belongs “inactive”.
The same measure, in the same setting: under `COC(=O)c1ccc(O)cc1` stands “inactive”; under `CCOCCO`, “inactive”.
As for `CC(C)Cc1ccc(C(C)C(=O)O)cc1` (stereo not given), the Potency result was “inactive”.
Regarding `COc1cc2c(c(OC)c1OC)-c1ccc(OC)c(=O)cc1[C@@H](NC(C)=O)CC2`, the Potency entry is “inactive”.
Regarding `COC(=O)c1ccc(C=O)cc1`, the Potency entry is “inactive”.
Take `C[C@]12C=CC(=O)C=C1CC[C@@H]1[C@@H]2C(=O)C[C@@]2(C)[C@H]1CC[C@]2(O)C(=O)CO`: the Potency result is “inactive”.
The same measure, in the same setting: to `CN/C(=C\[N+](=O)[O-])NCCSCc1ccc(CN(C)C)o1` belongs “inactive”.
Take `CCCCCCCC(=O)OCC(O)CO` (stereo not given): the Potency entry is “inactive”.
`O=C(O)CCCCC1CCSS1` (stereo not given): the Potency result is “inactive”.
Consider `O=C1CCCCCN1`, for which the Potency is 15.4 µM (active) and inactive.
As for `CCN(CC)CCOC(=O)c1ccc(N)cc1`, the Potency result is “inactive”.
Same read-out and setting: under `COc1ccc(C(=O)c2ccccc2)c(O)c1` stands “inactive”.
On the same count and under the same terms, to `COC1=CC(=O)C[C@@H](C)[C@]12Oc1c(Cl)c(OC)cc(OC)c1C2=O` belongs “inactive”; to `NC(=O)NO`, “inactive”.
On the same count and under the same terms, under `O=c1cc[nH]c(=O)[nH]1` stands “inactive”.
In the case of `CCCCNC(=O)NS(=O)(=O)c1ccc(N)cc1`, the Potency result is “inactive”.
On the same count and under the same terms, to `C=C(C)C(N)=O` belongs “inactive”; to `CCc1cc(C(N)=S)ccn1`, “inactive”.
Regarding `Oc1cccc(O)c1`, the Potency result is “inactive”.
As to `NC(N)=NC(N)=NCCc1ccccc1`, the Potency result is “inactive”.
Take `Cc1c(N(C)CS(=O)(=O)O)c(=O)n(-c2ccccc2)n1C`: the Potency entry is “inactive”.
Still for that read-out and setting: to `CO[C@H]1C=CO[C@@]2(C)Oc3c(C)c(O)c4c(O)c(c(/C=N/N5CCN(C)CC5)c(O)c4c3C2=O)NC(=O)/C(C)=C\C=C[C@H](C)[C@H](O)[C@@H](C)[C@@H](O)[C@@H](C)[C@H](OC(C)=O)[C@@H]1C` belongs 24.5 µM (active) and 15.5 µM (active) and 13.3 µM (active).
As for `C[C@]12CC[C@@H]3c4ccc(O)cc4C[C@@H](CCCCCCCCCS(=O)CCCC(F)(F)C(F)(F)F)[C@H]3[C@@H]1CC[C@@H]2O` (stereo not given in full), the Potency entry is “inactive”.
On the same count and under the same terms, to `C#C[C@]1(O)CC[C@H]2[C@@H]3CCc4cc(O)ccc4[C@H]3CC[C@@]21C` belongs “inactive”.
`CCCCCCCCOc1ccc(C(=O)c2ccccc2)c(O)c1`: the Potency entry is “inactive”.
Consider `CCCCOC(=O)CCCCCCCCC(=O)OCCCC`, for which the Potency result is “inactive”.
For `CCCCOCCOCCOC(C)=O`, the Potency result is “inactive”.
`C[C@]12C[C@H](O)[C@H]3[C@@H](CCC4=CC(=O)CC[C@@]43C)[C@@H]1CC[C@@H]2C(=O)CO`: the Potency result was “inactive”.
On the same count and under the same terms, to `CCCCCCCCCCCCCCCCCC(=O)OCC(O)CO` (stereo not given) belongs “inactive”; to `O=[N+]([O-])c1ccc(O)cc1`, 50.4 µM (active) and 54.5 µM (active); to `Cc1cnc(NC(=O)C2=C(O)c3ccccc3S(=O)(=O)N2C)s1`, “inactive”.
Consider `C#C[C@]1(O)CC[C@H]2[C@@H]3CCC4=CC(=O)CC[C@@H]4[C@H]3CC[C@@]21CC`, for which the Potency entry is “inactive”.
